Laboratory results: PubChem BioAssay (NCATS)
Records with an inconclusive call do not appear. A call without a number means that no potency is given here. The source made the active and inactive calls. The call rests on the fitted dose curve; in most records, active means well fitted inhibition curve with a large enough effect; inconclusive means small, poorly fitted or top-dose-only effect; inactive means flat fitted curve, though single readings scatter.

Each molecule was assayed on Zika virus NS2B-NS3 protease (assay: Primary screen GU AMC qHTS for Zika virus inhibitors (AID 1347154; further: nearly all actives have a fitted effect of over 70% in size)). Settings: Zika NS2B-NS3 unlinked protease, AMC fluorogenic substrate; series mostly up to 54.1 µM.
Procedure, shortened: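 Unlinked Zika NS2B hydrophilic domain–NS3 protease complex at 25 nM in 10 mM Tris-HCl pH 8.0, 0.01% Tween 20, with an AMC peptide substrate. Fluorescence change (340/450 nm) over 15 min at room temperature, normalized to controls, fitted to 4-parameter Hill.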

Row | SMILES | Potency
1 | CCCCCCCCCC(=O)O[C@H]1CC[C@H]2[C@@H]3CCC4=CC(=O)CC[C@@H]4[C@H]3CC[C@]12C | inactive
2 | Oc1ccc(Cl)cc1 | inactive
3 | CCN[C@@H](C)Cc1cccc(C(F)(F)F)c1 | inactive
4 | CCCCCCC(=O)CCCCCC/C=C/C[C@@H](O)[C@H](O)[C@@](N)(CO)C(=O)O | inactive
5 | COc1cc(CCN)cc(OC)c1OC | inactive
6 | CCN(CCO)CCn1c(Cc2ccccc2)nc2c1c(=O)n(C)c(=O)n2C | inactive
7 | COP(=S)(OC)Oc1cc(Cl)c(Cl)cc1Cl | inactive
8 | O=C1OC(CCN2CCCCC2)OC1(c1ccccc1)c1ccccc1 (stereo not drawn) | inactive
9 | C=CCC1([C@H](C)CCC)C(=O)NC(=O)NC1=O | inactive
10 | O=[N+]([O-])O[C@H]1CO[C@H]2[C@@H]1OC[C@H]2O[N+](=O)[O-] | inactive
11 | COc1cc(OC)c(OC)cc1C=O | inactive
12 | c1ccc(N2CCNCC2)cc1 | inactive
13 | O=C1c2ccccc2C(=O)c2ccccc21 | inactive
14 | O=C(O)c1ccc(=O)[nH]c1 | inactive
15 | CCOC(=O)CC(SP(=S)(OC)OC)C(=O)OCC (stereo not drawn) | inactive
16 | C[C@]12CC[C@H]3[C@@H](CC[C@@]45O[C@H]4C(O)=C(C#N)C[C@]35C)[C@H]1CC[C@H]2O | inactive
17 | NC(=O)CS(=O)C(c1ccccc1)c1ccccc1 (stereo not drawn) | inactive
18 | [N-]=[N+]=CC(=O)OC[C@H](N)C(=O)O | inactive
19 | CCN[C@@H](C)Cc1ccccc1 | inactive

Row | SMILES | Potency
20 | CCC(CC)(CNC(=O)CCCO)c1cccc(OC)c1 | inactive
21 | CC(Cc1ccccc1)NCCn1cnc2c1c(=O)n(C)c(=O)n2C (stereo not drawn) | inactive
22 | CCc1cc2c(s1)-n1c(C)nnc1CN=C2c1ccccc1Cl | inactive
23 | CN(C)CCc1c[nH]c2cccc(OP(=O)(O)O)c12 | inactive
24 | Nc1nc(N)nc(NC2CC2)n1 | inactive
25 | COc1c2c(cc3c1OCO3)CCN(C)C2 | inactive
26 | C[C@@H]1CC2=CC(=O)CC[C@@H]2[C@H]2CC[C@@]3(C)[C@@H](CC[C@]3(C)O)[C@@H]21 | inactive
27 | CNCC(=O)c1ccc(O)c(O)c1 | inactive
28 | CN1CC[C@]23c4c5ccc(O)c4O[C@H]2[C@@H](O)C=C[C@H]3[C@H]1C5 | inactive
29 | CC(C)c1c(CN(C)C(C)Cc2ccccc2)n(C)n(-c2ccccc2)c1=O (stereo not drawn) | inactive
30 | COc1cccc(C(=O)CCN[C@@H](C)[C@H](O)c2ccccc2)c1 | inactive
31 | C[C@H](N)C(=O)c1ccccc1 | inactive
32 | CN1C(=O)NC(=O)C(C)(C2=CCCCC2)C1=O (stereo not drawn) | inactive
33 | C[C@]12CCC(=O)C=C1CC[C@@H]1[C@H]3CC[C@](C)(O)[C@@]3(C)CC[C@@H]12 | inactive
34 | COC(=O)[C@@H](N)CCCN/C(N)=N/[N+](=O)[O-] | inactive
35 | Clc1ccccc1N1CCNCC1 | inactive
36 | C[N+]1(CCF)[C@@H]2CC[C@H]1CC(OC(=O)C(O)(c1ccccc1)c1ccccc1)C2 (stereo partly drawn) | inactive
37 | CN1CC[C@]23c4c5ccc(O)c4O[C@H]2[C@@H](O)CC[C@H]3[C@H]1C5 | inactive
38 | Clc1ccc(C(c2ccc(Cl)cc2)C(Cl)(Cl)Cl)cc1 | inactive
